Compound activity: PubChem, National Center for Advancing Translational Sciences (NCATS)
S16 viability: toxic to S16 Pmp22-F2sN Schwann cells; Potency, µM (titrated, usually from 57.5 µM), for the others: at the top dose activity change, negative = cytotoxicity, most hits filed as cytotoxic; 43,000 tested, 0.48% active; S16 Pmp22-F2sN Schwann cells viability, CellTiter-Glo, 24 h; also: potency is read from the fitted curve at half-maximal effect; % is scaled to controls: 0 for no effect and ±100 for the full control effect; nearly all actives have a fitted effect of over 65% in size
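Luminescence from CellTiter-Glo, read by CCD camera after a 15 min room-temperature incubation, served as the viability signal. Reporter Schwann cells (S16 Pmp22-F2sN) had been treated with pin-transferred compounds for 24 h at 37C.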
pS6 MEF inh: inhibitors of mTORC1 signaling in Tsc2-/- p53-/- MEF cells; Tsc2-/- p53-/- MEF, phospho-rpS6 immunofluorescence/PI, 24 h; Potency, µM (titrated, usually from 38.3 µM), for inactives: top-dose activity change, negative = inhibition, hits mostly inhibitors; 44,000 tested, 0.78% active; AID 493208;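 also: potency is read from the fitted curve at half-maximal effect; plate controls were DMSO for no effect and rapamycin for full effect; nearly all actives have a fitted effect of over 50% in size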
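Tsc2-/-, p53-/- MEFs (empty-vector stable line) in DMEM + 10% FBS were treated with compounds 24 h at 37 degree Celsius, fixed, and immunostained for phospho-rpS6 (Alexa-488) with propidium iodide counterstain. Laser-scanning cytometry gave % positive cells, normalized against 7.5 nM rapamycin and DMSO.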
PMP22 txn prim: PMP22 gene transcription modulation; AID 1508649; 43,000 tested, 2% active; S16 Pmp22-F2sN Schwann cells, FLuc/NLuc coincidence luminescence, 24 h; Potency, µM (top dose mostly 57.5 µM), for the others: at the highest dose activity change, negative = inhibition, actives largely listed as inhibitors; active = clear falling dose curves in both reporters; inconclusive = both reporters move, but less clearly or upward; inactive = either reporter flat; the % is the NLuc reporter signal; also: potency is read from the fitted curve at half-maximal effect; % is scaled to controls: 0 for no effect and ±100 for the full control effect
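S16 Schwann cells carrying FLuc/NLuc coincidence reporter in the Pmp22 3' UTR treated with compound 24 h at 37C; FLuc then NLuc luminescence read sequentially by dual-luciferase reagents.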
GALC G270D up: enhancers of human galactocerebrosidase G270D mutant activity in cells. P54803. 145M-Twi-hGALC-G270D cells (Twitcher mouse brain line with human GALC G270D), HMU-beta-Gal fluorescence, 48 h. Potency, µM (titrated, usually from 57.5 µM), most hits filed as activators. 45,000 tested, 0.1% active. AID 1159614; also: potency is read from the fitted curve at half-maximal effect; 0% is about no effect; nearly all actives have a fitted effect of over 65% in size
Target sequence (P54803 whole entry G286D): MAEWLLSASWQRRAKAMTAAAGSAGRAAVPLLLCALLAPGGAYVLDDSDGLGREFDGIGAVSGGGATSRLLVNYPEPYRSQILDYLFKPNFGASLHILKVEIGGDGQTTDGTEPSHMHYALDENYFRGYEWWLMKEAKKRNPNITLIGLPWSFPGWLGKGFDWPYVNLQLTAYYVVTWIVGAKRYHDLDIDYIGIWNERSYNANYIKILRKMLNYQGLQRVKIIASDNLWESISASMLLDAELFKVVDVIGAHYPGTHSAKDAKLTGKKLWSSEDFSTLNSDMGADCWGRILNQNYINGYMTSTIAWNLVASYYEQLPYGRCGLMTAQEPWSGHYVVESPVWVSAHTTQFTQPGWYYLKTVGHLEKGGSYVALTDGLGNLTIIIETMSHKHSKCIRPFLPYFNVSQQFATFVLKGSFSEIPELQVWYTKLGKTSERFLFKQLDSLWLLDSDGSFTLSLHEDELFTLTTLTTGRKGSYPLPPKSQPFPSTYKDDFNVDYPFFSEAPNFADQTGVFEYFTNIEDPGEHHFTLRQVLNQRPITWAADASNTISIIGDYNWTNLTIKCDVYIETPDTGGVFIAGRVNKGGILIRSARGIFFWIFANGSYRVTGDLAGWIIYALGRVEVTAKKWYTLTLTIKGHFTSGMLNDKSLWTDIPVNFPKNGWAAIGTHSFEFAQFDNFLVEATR
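Brain-derived Twitcher mouse 145M-Twi cells stably expressing human GALC-G270D or wild-type GALC, treated live, then residual GALC activity read by fluorescence of HMU-b-Gal substrate (0.1 mM final) in citrate-phosphate buffer pH 5.2 with sodium taurocholate. Signal increase indicates enhancement.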
NLuc sat counter: counter-screen for PMP22 expression modulators: NanoLuc inhibition, saturating substrate | shares compounds with PMP22 txn prim | Secreted NLuc enzyme (filtered S16 cell medium), Nano-Glo luminescence | Potency, µM (top dose mostly 57.5 µM), without a hit: top-dose activity change, negative = inhibition, most hits filed as inhibitors | 690 tested, 4% active | AID 1508638; also: potency is read from the fitted curve at half-maximal effect; % is scaled to controls: 0 for no effect and ±100 for the full control effect
NLuc Km ctr: NanoLuc inhibition at Km substrate, PMP22 artifact check. shares compounds with PMP22 txn prim. secreted NLuc enzyme, coelenterazine luminescence, Km conditions. Potency, µM (highest dose often 57.5 µM), inactives show top-dose activity change, negative = inhibition, hits mostly inhibitors. 690 tested, 5% active; also: potency is read from the fitted curve at half-maximal effect; % is scaled to controls: 0 for no effect and ±100 for the full control effect
FLuc ctr PMP22: firefly luciferase enzyme inhibition artifact for PMP22 screen; shares compounds with PMP22 txn prim; purified P. pyralis FLuc, luminescence, 10 min; Potency, µM (series often up to 57.5 µM), for the others: top-dose activity, negative = inhibition, actives largely listed as inhibitors; 690 tested, under 10 active; also: % of control where 0% means no effect
S16 F2sN tox cnf: confirmation of cytotoxicity in S16 Pmp22-F2sN Schwann cells (luciferase reporters placed in the Pmp22 gene) | Potency, µM (series often up to 57.5 µM), inactives show at the highest dose activity change, negative = viability loss, usual class: cytotoxic | S16 Schwann cells viability, CellTiter-Glo ATP luminescence, 24 h | AID 1508641 | shares compounds with PMP22 txn prim | 690 tested, 7% active; also: potency is read from the fitted curve at half-maximal effect; % is scaled to controls: 0 for no effect and ±100 for the full control effect
PMP22 txn cnf: PMP22 transcription modulation, confirmatory; Potency, µM (doses to about 57.5 µM), without a hit: top-dose activity change, negative = inhibition, usual class: inhibitors; shares compounds with PMP22 txn prim; 690 tested, 22% active; S16 Schwann cells Pmp22-F2sN, dual luciferase, 24 h; AID 1508646; active = clear falling dose curves in both reporters; inconclusive = both reporters move, but less clearly or upward; inactive = either reporter flat; the % is the FLuc reporter signal; also: potency is read from the fitted curve at half-maximal effect
The depositor's hits bear a star. Hits are enriched below; roughly 2.8% of the tested compounds scored in any of these assays. Unless noted, calls follow the shape of the dose curve; as a rule, active = well fitted curve in the direction sought with a large enough effect; inconclusive = small, poorly fitted or top-dose-only effect, or another doubt; inactive = no such curve, though single readings can be large; an effect the other way counts as inactive or inconclusive.

For COc1ccc(N2CCN(S(=O)(=O)c3ccc(-c4cnc(C5CC5)o4)cc3)CC2)cc1 the results were S16 viability -23.7%, pS6 MEF inh 0.0%, PMP22 txn prim -14.9% and GALC G270D up inactive.
Cc1ccc(Sc2c(C)nn(C(=O)c3ccc(Cl)cc3)c2C)cc1 was read as S16 viability -6.2%, pS6 MEF inh 4.2%, PMP22 txn prim -14.3% and GALC G270D up inactive.
Screening Cc1ccc(Cl)cc1Nc1nn2c(=O)c3ccc(C(=O)NCc4cccs4)cc3nc2s1 returned S16 viability 25.1µM*, pS6 MEF inh -1.2%, PMP22 txn prim 8.43µM*, GALC G270D up inactive, NLuc sat counter -7.6%, NLuc Km ctr -3.4%, FLuc ctr PMP22 -0.4%, S16 F2sN tox cnf 27.3µM* and PMP22 txn cnf inconclusive.
`CCc1ccc(S(=O)(=O)c2cn(Cc3ccccc3F)c3cc(OC)c(OC)cc3c2=O)cc1` gave S16 viability -18.3%, pS6 MEF inh -8.3%, PMP22 txn prim 14.2µM*, GALC G270D up inactive, NLuc sat counter -18.5%, NLuc Km ctr 4.3%, FLuc ctr PMP22 7.5%, S16 F2sN tox cnf 8.5% and PMP22 txn cnf -43.5%.
For Cc1cccc(OCC(=O)Nc2ccc3nc(SCc4ccccc4)sc3c2)c1 the results were S16 viability 27.9%, pS6 MEF inh -4.2%, PMP22 txn prim 16µM*, GALC G270D up inactive, NLuc sat counter 3.3%, NLuc Km ctr 4.4%, FLuc ctr PMP22 1.0%, S16 F2sN tox cnf -0.8% and PMP22 txn cnf inconclusive.
`CCN1CCOC(=O)C1CC(=O)Nc1cc(Cl)ccc1C` (stereo not given) gave S16 viability inconclusive, pS6 MEF inh inconclusive, PMP22 txn prim 10.6µM*, GALC G270D up inactive, NLuc sat counter -7.7%, NLuc Km ctr 0.1%, FLuc ctr PMP22 -5.9%, S16 F2sN tox cnf inconclusive and PMP22 txn cnf inconclusive.
`COc1ccc(N2CCN(C(=O)C(C)n3nc(C)c4sc5ccccc5c4c3=O)CC2)cc1` (stereo not given) gave S16 viability 11.7%, pS6 MEF inh 1.31µM*, PMP22 txn prim inconclusive and GALC G270D up inactive.
CCn1c(=O)c2c(nc(C=Cc3ccc(OC)c(OC)c3)n2C)n(CC)c1=O was read as GALC G270D up inactive.
Screening CCN1CCN(CCCNC(=O)c2ccc3c(c2)sc2nc(-c4ccc(C)cc4)cn23)CC1 returned S16 viability inconclusive, pS6 MEF inh 9.0%, PMP22 txn prim 9.46µM*, GALC G270D up inactive, NLuc sat counter 15.3µM*, NLuc Km ctr inconclusive, FLuc ctr PMP22 6.85µM*, S16 F2sN tox cnf 19.3µM* and PMP22 txn cnf 17.2µM*.
COc1ccc(OC)c(NC(=O)Cn2cnc3onc(-c4ccc(Cl)cc4)c3c2=O)c1 was read as S16 viability -20.8%, pS6 MEF inh 23.6%, PMP22 txn prim 5.15µM*, GALC G270D up inactive, NLuc sat counter -6.2%, NLuc Km ctr 3.5%, FLuc ctr PMP22 8.4%, S16 F2sN tox cnf -17.5% and PMP22 txn cnf inconclusive.
COc1ccc(NC(=O)c2oc3ccccc3c2NC(=O)c2cccc(F)c2)c(OC)c1 was read as S16 viability 19.1%, pS6 MEF inh 5.6%, PMP22 txn prim inconclusive and GALC G270D up inactive.
COc1ccc(-c2cc(C(F)(F)F)n3nc(C)c(-c4ccccc4)c3n2)cc1OC was read as S16 viability 22.7%, pS6 MEF inh -10.9%, PMP22 txn prim 10.6µM*, GALC G270D up inactive, NLuc sat counter 0.1%, NLuc Km ctr 2.0%, FLuc ctr PMP22 5.4%, S16 F2sN tox cnf -6.6% and PMP22 txn cnf inconclusive.
`COc1cccc(-c2ccc3c(N)c(C(=O)c4ccc(Cl)cc4)sc3n2)c1` gave S16 viability -12.1%, pS6 MEF inh inconclusive, PMP22 txn prim inconclusive and GALC G270D up inactive.
CC(=O)N1CCc2c(sc3c2c(=O)n(-c2ccc(C)cc2)c(=O)n3CC(=O)Nc2ccccc2)C1 was read as S16 viability -4.0%, pS6 MEF inh -10.6%, PMP22 txn prim -32.5% and GALC G270D up inactive.
Screening CCOc1ccc2oc(=O)cc(CN3CCN(Cc4ccc(F)cc4)CC3)c2c1 returned S16 viability inconclusive, pS6 MEF inh -5.3%, PMP22 txn prim 14.1µM*, GALC G270D up inactive, NLuc sat counter -9.4%, NLuc Km ctr 8.9%, FLuc ctr PMP22 -3.3%, S16 F2sN tox cnf -8.6% and PMP22 txn cnf -16.8%.
`C/C(=N\O)[C@@H](C)NCC(C)(C)CN[C@H](C)/C(C)=N/O` gave GALC G270D up inactive.
For Cc1cccc(N2CCN(C(=O)c3ccc(CS(=O)c4cccc(Cl)c4)o3)CC2)c1C (stereo not given) the results were S16 viability inconclusive, pS6 MEF inh 7.36µM*, PMP22 txn prim 9.58µM*, GALC G270D up inactive, NLuc sat counter -18.5%, NLuc Km ctr inconclusive, FLuc ctr PMP22 -2.5%, S16 F2sN tox cnf -14.7% and PMP22 txn cnf inconclusive.
Screening CCOc1ccccc1NC(=O)CN1c2ccccc2S(=O)(=O)c2ccccc21 returned S16 viability inconclusive, pS6 MEF inh -12.1%, PMP22 txn prim 1.5% and GALC G270D up inactive.
